# The supplement of paper PMC10849652
# About 8,800 targets were measured; listed, in parts, are those with a hit and a random draw of the rest. About 0.5% of all pairs of compound and target were hits. Values without a mark were called inactive.
# Compound: CCn1cc(-c2ccnc3[nH]c(-c4cccc(CN(C)C)c4)cc23)c(-c2ccc(NC(=O)N(C)C)cc2)n1
# Assay: log2 fold change, soluble protein after heating vs DMSO (PISA); higher = thermal stabilisation; K562 lysate, 10 uM; active = over 0.2 and 3.5 SD of the protein, either way, in both replicates (recomputed)
# Procedure, shortened: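 K562 pellets were dounce-homogenised in PBS pH 7.4 with 1 mM MgCl2, and the crude extract at 1 mg/mL protein was treated with 10 μM compound for 30 min. Aliquots were heated for 3 min across 48°C-58°C, pooled, and brought to 0.5% NP-40 at 4°C; soluble protein was the supernatant after 21,000xg for 90 min. Soluble protein was quantified by TMTpro 16plex LC-MS/MS with channel sums equalised, and reported as log2 fold change in thermal stability against DMSO controls, with values from duplicates.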
# Sequence of UniProt Q8NG31 (Q8NG31 whole entry, looked up): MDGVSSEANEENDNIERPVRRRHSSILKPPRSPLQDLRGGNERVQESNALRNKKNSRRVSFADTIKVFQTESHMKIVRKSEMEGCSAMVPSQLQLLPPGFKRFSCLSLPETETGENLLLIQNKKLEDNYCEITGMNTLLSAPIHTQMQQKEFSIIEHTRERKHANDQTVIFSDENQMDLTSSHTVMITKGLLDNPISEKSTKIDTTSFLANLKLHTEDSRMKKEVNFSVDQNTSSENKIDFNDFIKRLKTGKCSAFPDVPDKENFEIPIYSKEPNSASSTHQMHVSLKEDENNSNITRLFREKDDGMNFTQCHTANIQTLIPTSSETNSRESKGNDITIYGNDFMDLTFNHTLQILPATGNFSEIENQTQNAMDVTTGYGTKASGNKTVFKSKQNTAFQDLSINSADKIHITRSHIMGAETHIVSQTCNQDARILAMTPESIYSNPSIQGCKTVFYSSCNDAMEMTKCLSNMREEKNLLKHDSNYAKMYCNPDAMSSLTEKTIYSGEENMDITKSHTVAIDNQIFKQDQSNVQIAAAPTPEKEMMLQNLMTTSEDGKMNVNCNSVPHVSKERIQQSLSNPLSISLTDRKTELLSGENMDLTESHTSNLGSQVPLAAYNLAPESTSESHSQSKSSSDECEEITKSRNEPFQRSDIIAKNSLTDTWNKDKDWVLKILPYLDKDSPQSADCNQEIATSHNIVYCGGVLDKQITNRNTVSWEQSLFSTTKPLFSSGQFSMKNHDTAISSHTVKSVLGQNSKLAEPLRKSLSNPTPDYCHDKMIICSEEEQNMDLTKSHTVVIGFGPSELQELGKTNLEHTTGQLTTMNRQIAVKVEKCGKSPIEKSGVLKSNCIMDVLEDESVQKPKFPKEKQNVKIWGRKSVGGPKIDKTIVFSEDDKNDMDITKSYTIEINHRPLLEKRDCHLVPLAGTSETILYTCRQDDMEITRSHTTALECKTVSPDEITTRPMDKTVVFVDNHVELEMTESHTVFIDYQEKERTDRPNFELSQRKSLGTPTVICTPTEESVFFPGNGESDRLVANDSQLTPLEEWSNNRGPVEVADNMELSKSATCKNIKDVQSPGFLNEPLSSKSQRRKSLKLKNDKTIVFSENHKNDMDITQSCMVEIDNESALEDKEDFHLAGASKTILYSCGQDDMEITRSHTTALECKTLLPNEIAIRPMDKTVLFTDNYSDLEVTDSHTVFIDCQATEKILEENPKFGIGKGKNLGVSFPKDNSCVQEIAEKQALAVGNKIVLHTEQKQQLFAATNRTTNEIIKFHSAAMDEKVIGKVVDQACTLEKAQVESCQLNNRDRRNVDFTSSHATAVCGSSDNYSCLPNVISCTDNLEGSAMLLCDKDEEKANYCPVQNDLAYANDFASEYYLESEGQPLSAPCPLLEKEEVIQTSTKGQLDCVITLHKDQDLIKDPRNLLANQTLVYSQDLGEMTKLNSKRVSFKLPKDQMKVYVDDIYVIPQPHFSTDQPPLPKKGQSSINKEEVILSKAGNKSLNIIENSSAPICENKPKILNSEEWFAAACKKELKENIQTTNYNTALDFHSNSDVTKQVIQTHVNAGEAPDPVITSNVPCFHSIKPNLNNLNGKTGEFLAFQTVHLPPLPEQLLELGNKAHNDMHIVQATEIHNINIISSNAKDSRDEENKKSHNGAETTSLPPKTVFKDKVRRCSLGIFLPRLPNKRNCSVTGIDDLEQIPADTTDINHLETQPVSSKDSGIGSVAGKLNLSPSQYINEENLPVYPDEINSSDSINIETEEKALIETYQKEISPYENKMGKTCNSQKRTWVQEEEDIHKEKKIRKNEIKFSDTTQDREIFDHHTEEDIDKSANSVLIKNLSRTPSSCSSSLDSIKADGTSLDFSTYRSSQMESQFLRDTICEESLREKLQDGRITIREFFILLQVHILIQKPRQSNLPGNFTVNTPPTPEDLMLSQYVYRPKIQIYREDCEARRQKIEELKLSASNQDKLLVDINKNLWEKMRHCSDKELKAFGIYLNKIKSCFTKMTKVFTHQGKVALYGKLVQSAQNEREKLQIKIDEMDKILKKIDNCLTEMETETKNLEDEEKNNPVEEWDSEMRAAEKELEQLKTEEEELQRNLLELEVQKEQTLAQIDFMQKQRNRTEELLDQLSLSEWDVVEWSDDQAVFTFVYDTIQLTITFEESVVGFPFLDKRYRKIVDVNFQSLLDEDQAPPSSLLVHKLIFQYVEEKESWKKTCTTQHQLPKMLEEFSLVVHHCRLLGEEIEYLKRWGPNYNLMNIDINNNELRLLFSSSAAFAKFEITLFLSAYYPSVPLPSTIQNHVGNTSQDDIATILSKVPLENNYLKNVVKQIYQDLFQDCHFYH
# Sequence of UniProt Q9BQ69 (Q9BQ69 whole entry, looked up): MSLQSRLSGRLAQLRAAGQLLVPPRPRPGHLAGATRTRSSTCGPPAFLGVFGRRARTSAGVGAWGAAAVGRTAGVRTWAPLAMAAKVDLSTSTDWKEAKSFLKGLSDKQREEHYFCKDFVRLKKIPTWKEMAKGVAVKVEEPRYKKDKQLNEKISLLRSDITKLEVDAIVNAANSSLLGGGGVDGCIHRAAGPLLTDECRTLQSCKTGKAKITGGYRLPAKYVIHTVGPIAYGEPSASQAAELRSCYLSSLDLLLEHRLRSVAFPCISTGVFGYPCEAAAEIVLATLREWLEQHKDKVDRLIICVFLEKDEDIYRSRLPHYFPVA
# Sequence of UniProt Q9BVC4 (Q9BVC4 whole entry, looked up): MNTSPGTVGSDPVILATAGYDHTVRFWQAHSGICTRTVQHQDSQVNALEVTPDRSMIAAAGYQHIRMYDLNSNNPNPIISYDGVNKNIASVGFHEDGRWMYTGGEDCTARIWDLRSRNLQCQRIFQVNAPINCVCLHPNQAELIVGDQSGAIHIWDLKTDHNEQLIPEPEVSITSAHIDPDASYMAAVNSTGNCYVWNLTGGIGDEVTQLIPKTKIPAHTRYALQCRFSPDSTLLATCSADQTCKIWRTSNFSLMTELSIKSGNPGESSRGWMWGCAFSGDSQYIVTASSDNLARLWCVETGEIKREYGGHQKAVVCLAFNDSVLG
# Sequence of UniProt Q9NVC6 (Q9NVC6 whole entry, looked up): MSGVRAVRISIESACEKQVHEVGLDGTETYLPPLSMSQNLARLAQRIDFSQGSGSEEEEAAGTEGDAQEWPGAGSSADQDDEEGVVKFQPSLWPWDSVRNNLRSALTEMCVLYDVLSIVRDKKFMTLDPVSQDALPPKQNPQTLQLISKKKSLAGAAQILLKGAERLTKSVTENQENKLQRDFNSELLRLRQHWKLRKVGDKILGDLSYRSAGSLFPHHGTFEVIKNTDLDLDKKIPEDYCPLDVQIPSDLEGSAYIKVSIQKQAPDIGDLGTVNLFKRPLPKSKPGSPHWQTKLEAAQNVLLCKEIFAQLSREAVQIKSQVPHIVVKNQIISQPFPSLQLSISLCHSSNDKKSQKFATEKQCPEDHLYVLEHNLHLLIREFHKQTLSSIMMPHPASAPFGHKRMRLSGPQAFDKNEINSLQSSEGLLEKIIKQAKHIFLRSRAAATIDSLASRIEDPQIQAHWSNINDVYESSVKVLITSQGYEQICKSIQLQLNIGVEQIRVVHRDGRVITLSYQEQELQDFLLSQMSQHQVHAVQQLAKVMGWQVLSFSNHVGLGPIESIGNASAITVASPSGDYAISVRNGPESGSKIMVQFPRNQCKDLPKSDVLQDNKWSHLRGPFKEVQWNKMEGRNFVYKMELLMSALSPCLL
# Sequence of UniProt Q16644 (Q16644 whole entry, looked up): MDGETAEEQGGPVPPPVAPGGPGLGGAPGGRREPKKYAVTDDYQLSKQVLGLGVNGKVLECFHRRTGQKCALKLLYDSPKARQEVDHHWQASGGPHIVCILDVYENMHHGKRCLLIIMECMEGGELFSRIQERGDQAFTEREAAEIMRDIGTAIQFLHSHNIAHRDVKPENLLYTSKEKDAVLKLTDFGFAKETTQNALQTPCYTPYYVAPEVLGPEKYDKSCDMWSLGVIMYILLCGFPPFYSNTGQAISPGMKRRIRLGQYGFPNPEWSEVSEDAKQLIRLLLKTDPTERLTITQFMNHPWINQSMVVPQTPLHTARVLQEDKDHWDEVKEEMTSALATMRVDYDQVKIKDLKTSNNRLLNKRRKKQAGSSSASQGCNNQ
# Sequence of UniProt Q9BPX6 (Q9BPX6 whole entry, looked up): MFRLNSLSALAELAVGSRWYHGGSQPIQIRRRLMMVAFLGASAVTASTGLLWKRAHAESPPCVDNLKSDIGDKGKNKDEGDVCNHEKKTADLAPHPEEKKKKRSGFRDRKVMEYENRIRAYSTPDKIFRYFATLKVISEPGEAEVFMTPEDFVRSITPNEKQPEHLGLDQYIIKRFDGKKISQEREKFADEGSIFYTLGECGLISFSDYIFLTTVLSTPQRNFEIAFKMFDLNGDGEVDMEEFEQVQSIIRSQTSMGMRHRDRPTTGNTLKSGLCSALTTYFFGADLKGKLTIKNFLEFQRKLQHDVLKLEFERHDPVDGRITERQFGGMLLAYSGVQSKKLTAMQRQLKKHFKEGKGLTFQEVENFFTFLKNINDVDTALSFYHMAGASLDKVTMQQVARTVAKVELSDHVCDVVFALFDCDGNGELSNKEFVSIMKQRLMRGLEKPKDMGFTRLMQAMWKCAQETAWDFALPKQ
# Sequence of UniProt Q13163 (Q13163 whole entry, looked up): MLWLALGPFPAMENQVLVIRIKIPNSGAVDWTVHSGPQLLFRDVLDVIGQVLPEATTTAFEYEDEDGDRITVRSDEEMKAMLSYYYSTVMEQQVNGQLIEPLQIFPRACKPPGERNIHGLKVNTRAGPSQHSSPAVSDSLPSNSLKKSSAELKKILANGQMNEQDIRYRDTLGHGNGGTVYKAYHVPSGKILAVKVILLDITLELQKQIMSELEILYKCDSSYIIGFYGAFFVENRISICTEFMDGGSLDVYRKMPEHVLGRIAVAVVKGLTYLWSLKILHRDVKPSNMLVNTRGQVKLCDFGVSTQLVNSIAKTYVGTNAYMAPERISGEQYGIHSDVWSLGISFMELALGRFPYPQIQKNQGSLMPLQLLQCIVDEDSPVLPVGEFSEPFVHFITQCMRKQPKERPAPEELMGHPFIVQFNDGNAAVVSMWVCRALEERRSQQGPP
row,Target,log2 fold change
1,MAP1S (UniProt Q66K74),-0.056
2,MON2 isoform 5 (UniProt Q7Z3U7),-0.07
3,LRPPRC (UniProt P42704),0.033
4,LBR (UniProt Q14739),0.117
5,MAPK14 (UniProt Q16539),-0.035
6,MLST8 (UniProt Q9BVC4),-0.03
7,MMS19 isoform 8 (UniProt Q96T76),-0.005
8,KNL1 (UniProt Q8NG31),0.015
9,KLC1 isoform 6 (UniProt Q07866),0.019
10,MICU1 isoform 3 (UniProt Q9BPX6),0.234 (active)
11,MOCS1 isoform 8 (UniProt Q9NZB8),-0.063
12,KLHL36 (UniProt Q8N4N3),-0.006
13,MAP2K4 isoform 2 (UniProt P45985),0.936 (active)
14,MED17 (UniProt Q9NVC6),-0.037
15,MAP2K5 (UniProt Q13163),0.15
16,LRWD1 (UniProt Q9UFC0),-0.003
17,MCMBP (UniProt Q9BTE3),0.035
18,MRPL15 (UniProt Q9P015),-0.509 (active)
19,MAST4 (UniProt O15021),-0.204
20,MBLAC2 (UniProt Q68D91),0.036

row,Target,log2 fold change
1,KNSTRN (UniProt Q9Y448),0.063
2,MAP4K4 isoform 3 (UniProt O95819),0.169
3,MACROD1 (UniProt Q9BQ69),-0.043
4,MAPK9 (UniProt P45984),0.084
5,LRRC40 (UniProt Q9H9A6),0.052
6,MRPL10 isoform 2 (UniProt Q7Z7H8),0.075
7,"MICB, A0A140T979",-0.05
8,LIG3 (UniProt P49916),-0.033
9,MAPKAPK3 (UniProt Q16644),-0.001
10,KIF2C (UniProt Q99661),0.006
11,LRCH3 (UniProt Q96II8),0.022
12,LYAR (UniProt Q9NX58),0.312 (active)
13,MGST1 (UniProt P10620),0.279 (active)
14,KLC4 isoform 3 (UniProt Q9NSK0),0.011
15,MAPKAPK5 (UniProt Q8IW41),0.017
16,MED10 (UniProt Q9BTT4),0.107
17,LPIN1 isoform 7 (UniProt Q14693),-0.052
18,KIF21A isoform 5 (UniProt Q7Z4S6),0.165
19,MAP2K1 (UniProt Q02750),0.281
